# D1 potentiator = potentiators of human D1 dopamine receptor; P21728; HEK293 TREx D1 cells, calcium flux, dopamine EC20 potentiation; potentiation, % at 10 µM; 360,000 tested, 0.036% active; AID 504651; in the data active means potentiation above about 30%; further: 0% is about no effect
# TRHR ag = agonists of human TRH receptor. P34981. TRHR cells, calcium flux fluo-8, FDSS agonist mode. activation, % at 2 µM. 360,000 tested, 0.18% active; further: 0% is about no effect
# Target sequence (P34981 whole entry, looked up): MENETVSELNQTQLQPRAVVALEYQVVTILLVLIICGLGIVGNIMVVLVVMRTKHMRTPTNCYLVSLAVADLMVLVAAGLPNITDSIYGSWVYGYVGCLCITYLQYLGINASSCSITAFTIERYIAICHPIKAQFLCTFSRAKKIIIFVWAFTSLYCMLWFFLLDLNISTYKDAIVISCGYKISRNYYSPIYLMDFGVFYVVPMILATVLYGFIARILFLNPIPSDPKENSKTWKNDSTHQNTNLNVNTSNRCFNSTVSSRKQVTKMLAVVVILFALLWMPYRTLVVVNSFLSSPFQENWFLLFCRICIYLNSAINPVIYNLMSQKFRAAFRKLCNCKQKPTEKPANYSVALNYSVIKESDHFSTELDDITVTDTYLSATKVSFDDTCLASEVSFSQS
#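 Read-out: compound-evoked intracellular calcium rise in TRHR cells, fluo-8 dye, kinetic FDSS fluorescence at 1 s/cycle following a 10-cycle baseline. Cells cultured overnight before dye loading (30 min–1.5 h, RT).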
# D1 agonist = activates the human D1 dopamine receptor. P21728. HEK293 T-REx D1 cells, calcium flux, agonist mode. activation, % at 2 µM. 360,000 tested, 1% active. AID 504660; further: 0% is about no effect
#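 Agonism was scored from calcium flux recorded over 180 s (1 read/s) after pintool compound addition, following a 10-cycle baseline. Cells were inducible force-coupled HEK293 TREx D1, plated overnight at 30 C and loaded with no-wash calcium dye.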
# D1 antagonist = human D1 dopamine receptor antagonism. P21728. HEK293 TREx D1 cells, calcium flux, dopamine EC80; hits give low values. activity change, negative = inhibition, % at 10 µM. 360,000 tested, 3.2% active. AID 504652; in the data active means activity change below about -30%; further: on the % scale 0 is the no-effect control and ±100 the full control effect
#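 Inducible Hek293 Trex D1 cells (tetracycline, overnight, 30 C). Calcium dye 30–90 min RT. Antagonist mode: EC80 dopamine added after 180 s compound read.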
# TRHR PAM = allosteric enhancers of human TRH receptor; P34981; TRHR cells, fluo-8 calcium fluorescence, EC20 TRH enhancement; enhancement, % at 2 µM; 360,000 tested, 0.66% active; AID 493056; in the data active means enhancement above about 30%; further: 0% is about no effect
#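 TRHR-expressing cells loaded with fluo-8 calcium dye were read kinetically (ex 480/em 530) during compound addition, then stimulated with an EC20 of TRH (10 nM final). Enhancement of the Gq-mediated intracellular calcium response was scored.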
# * = called active by the depositor; nt = not tested or not shown; ! = not active in a repeat. This is a sample that favours compounds with a hit; in the whole collection about 4.7% have one here. Unless noted, no stated cut-off is given here; in the data, active means activation above about 30%; inactive means the rest.
SMILES,D1 potentiator,TRHR ag,D1 agonist,D1 antagonist,TRHR PAM
CC(NC(=O)CSc1n[nH]c(N)n1)c1ccccc1 (stereo not given),nt,0.6,19.8,4.4,-5.7
Cc1ccc(-c2noc(-c3ccc(NCc4ccco4)c([N+](=O)[O-])c3)n2)cc1,-1.1,0.0,6.6,-4.0,1.0
CCC(C)NC(=O)CCNS(=O)(=O)c1ccc(Br)cc1 (stereo not given),2.5,-0.6,1.8,-93.0*,7.2
CC(C)NC(=O)Cc1csc2nc(-c3ccccc3)cn12,-1.8,0.2,0.5,6.3,5.9
Cc1ccc(NC(=O)CSc2nnc(-c3ccc([N+](=O)[O-])cc3)o2)c(C)c1,-0.1,-0.4,50.6*,-3.8,1.8
CN1CCN2c3ncccc3Cc3ccccc3[C@@H]2C1,-11.3,-0.4,4.0,-32.1*,17.1
CCCCc1nn2c(=O)cc(COC(=O)c3cccc(NC(=O)CCc4ccccc4)c3)nc2s1,-0.5,0.8,-1.3,11.6,-3.2
C/C(CC(=O)NC1CCCC1)=N\NC(=O)c1ccc([N+](=O)[O-])c(Cl)c1,-4.7,-0.1,0.8,19.9,37.6*
COc1ccc(-c2cc(=O)[nH]c(=S)[nH]2)cc1,-8.7,0.4,2.0,-18.5,3.6
CN(C)c1ccc(/C=C/c2ccc3c4ccccc4ccc3[n+]2-c2ccccc2)cc1,-4.5,2.4,4.1,-32.6*,-9.4
C=CCOc1cccc(CNCc2ccncc2)c1,-6.8,-0.4,12.0,-34.9*,-7.5
COc1ccc(C(=O)N2CCN(c3ccccn3)CC2)cc1,-3.1,0.6,0.7,2.9,-6.5
CCOc1cc(CNC(=O)CCCn2c(=O)c3cccn3c3cccnc32)cc(OCC)c1OCC,-5.0,1.2,0.2,-33.0*!,-3.4
Cc1cccc(C)c1Nc1c(-c2ccccn2)nc2c(C)cccn12,-1.5,-0.4,5.0,-48.4*,-1.5
CNC(=O)c1c(NC(=O)CCS(=O)(=O)c2ccc(F)cc2)sc(C)c1C,3.5,-0.5,1.0,16.3,-1.2
Cc1c(/C=N/Nc2ccc(F)cc2)c(O)n(C)c(=O)c1C#N,-3.1,1.7,3.5,-14.3,7.7
Cc1occc1-c1nnc(SCC(=O)Nc2ccccn2)o1,1.0,-0.1,8.6,3.1,38.8*
Cc1ccc(S(=O)(=O)Cc2nc(-c3ccc(C(=O)NCc4ccccc4F)cc3)oc2C)cc1,0.4,-1.0,14.2,-5.7,-5.5
CCOc1ccc(N(C)C(=O)c2oc(=O)c3ccccc3c2-c2ccccc2)cc1,1.0,0.2,-0.5,2.8,1.9
COc1ccc(C(=O)NC2CC2)cc1OC1CCN(Cc2ccc(Cl)cc2)CC1,-19.2,1.1,5.6,-57.7*,2.9
COc1cccc(NC(=O)/C(C#N)=C/c2ccc(-c3ccc(C)cc3)o2)c1,7.3,33.6*,110.1*,-11.1,8.4
Cc1ccccc1-c1nnc(CN2CCN(c3cccc(C)c3C)CC2)o1,-0.3,-0.8,3.5,1.3,2.1
CCOC(=O)C(Cc1ccccc1)NC(=O)CCc1nnc2ccc(N3CCOCC3)nn12 (stereo not given),-6.4,0.0,2.2,-30.3*,-3.3
COc1ccc(F)cc1S(=O)(=O)N1CCN(c2ccccn2)CC1,1.3,0.6,1.2,10.3,-6.9
O=C1CN(C(=O)c2ccc(Cl)cc2Cl)C(c2ccc(F)cc2)c2cc(F)ccc2N1 (stereo not given),2.5,0.9,3.2,7.8,8.7
SMILES,D1 potentiator,TRHR ag,D1 agonist,D1 antagonist,TRHR PAM
Cc1ccc(CN(Cc2ccco2)C(=O)COc2ccc(C(C)C)cc2)cc1,1.0,-0.9,46.2*,-55.8*,3.7
C#CC(C)(CC)NC(=O)Cn1nnc(-c2ccc(OCc3ccccc3F)cc2)n1 (stereo not given),-4.8,0.8,4.4,1.1,-2.0
COc1ccc(OC)c(NC(=O)CCCOc2cc(=O)n(C)c3ccccc23)c1,3.2,-0.6,-1.1,-7.8,-1.7
CN1CCN(CCCN2c3ccccc3Sc3ccc(S(=O)(=O)N(C)C)cc32)CC1,-0.8,4.7,52.4*,-93.8*,-0.7
CCOc1ccc(-c2csc(-c3c(N)c(C(=O)c4ccc5c(c4)OCO5)n4ccccc34)n2)cc1,-3.1,-2.2,41.8*,-1.1,9.1
Cc1ccc(NC(=O)CSc2nc3n[nH]c(C)c3c(=N)n2-c2cccc(C)c2)cc1,-0.8,-0.6,1.2,-3.4,0.9
CCOc1ccc(C2CC(c3c(O)c4ccccc4oc3=O)=NN2c2ccccc2)cc1OC (stereo not given),-0.1,23.8,35.7*,1.1,-0.6
Cn1c(=O)c2sccc2n2c(CCC(=O)N3CCN(c4ccc(F)cc4)CC3)nnc12,0.6,-1.5,-2.4,-2.0,10.1
CCOC(=O)CCc1c(C)nc2cc(-c3cc(OC)cc(OC)c3)[nH]n2c1=O,0.2,0.4,-0.5,1.2,0.6
O=C(Cc1csc(-c2ccc(Cl)cc2)n1)Nc1cccc(S(=O)(=O)NC2=NCCC2)c1,-3.3,-0.2,-0.6,-16.5,-0.4
CNC(=O)CCCN1C(=O)c2cccnc2Sc2ccccc21,-6.5,0.0,2.4,-17.1,-4.1
CC(C)OCCCNC(=O)c1ccc2c(c1)NC(=O)c1ccccc1S2,-2.6,-0.1,3.3,1.1,-2.5
CC(C)(C)C(=O)c1sc2nc(-c3cccs3)cc(C(F)(F)F)c2c1N,-0.7,-0.2,-0.4,-4.5,9.4
Cc1ccccc1-c1nc(CS(=O)(=O)CC(=O)N2CCCCC2)c(C)o1,-3.8,-0.4,8.2,-1.5,33.2*
COC(=O)c1ccccc1NC(=O)CSc1nc(-c2ccccc2)cc(C(F)(F)F)n1,-6.7,0.5,3.5,-41.9*,-1.0
CSc1oc(-c2ccco2)nc1S(=O)(=O)c1ccccc1,7.7,0.0,0.5,9.5,-9.1
Cc1cccc(NC(=O)Cn2c(=O)n(CCc3ccccc3)c(=O)c3sc4ccccc4c32)c1,-0.4,-1.4,-1.9,-2.2,-6.6
N#C/C(=C\c1ccc(N2CCOCC2)o1)C(=O)Nc1ccc(O)cc1,3.0,17.2,41.0*,-23.3,1.7
O=C(c1ccc(Br)cc1)N1CCN(Cc2ccccc2)CC1,-30.4,-0.2,1.2,-57.0*,4.1
CCCCCOc1ccc(Br)cc1CSC(=N)N,9.2,0.1,30.2*,26.0,4.7
Cc1ccccc1-n1c(=O)c2ccccc2n(CC(=O)NCc2ccco2)c1=O,-3.0,1.3,2.0,-7.8,3.9
Cc1ccccc1S(=O)(=O)N1CCN(S(=O)(=O)c2ccc3c(c2)OCCO3)CC1,3.5,0.3,3.9,-12.1,2.2
CCOC(=O)c1c(C)[nH]c(C)c1S(=O)(=O)NCCN1CCN(c2cc(Cl)ccc2C)CC1,-17.9,0.1,1.5,-41.7*,-1.6
COC(=O)c1cc(C(=O)OC)cc(-n2c(C)cc(C=O)c2C)c1,3.2,-0.2,1.9,-3.5,1.0
O=C(CCNC(=O)c1ccco1)Nc1ccc(OC(F)F)c(Cl)c1,-7.7,-0.1,2.3,-31.0*,-5.8
CC1CCC/C(=N/Nc2ccc([N+](=O)[O-])cc2[N+](=O)[O-])C1 (stereo not given),-0.8,0.2,7.4,-32.1*,2.1
CCN1CCN(c2ccc(S(=O)(=O)N3CCOCC3)cc2NC(=O)c2ccccc2SC)CC1,-4.7,-0.3,3.8,4.4,-10.4

# Source: PubChem BioAssay (National Center for Advancing Translational Sciences (NCATS))
